According to PubChem BioAssay (NCI):
Compounds without any hit were thinned out: in the full panel of roughly 83,000, 20% have a hit.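 Growth was measured after 48 h exposure to one concentration of compound in 96-well plates. Values under 10 count as active.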 A number with no mark means an inactive call. Activity calls are given as the source filed them.

tested on: OVCAR-5 ovarian; experiment: NCI-60 one-dose screen, 48 h (100 = growth as untreated, 0 = no growth, -100 = all killed); conditions: 10 µM unless noted
Protocol: Growth inhibition of the OVCAR-5 human tumor cell line is measured as a screen for anti-cancer activity. Cells are grown in 96 well plates and exposed to the test compound for 48 hours. Compounds are tested at a single concentration, which is 10^-5 M for most compounds. The reported endpoint is percent growth (GI% or GIPRCNT), where numbers from 0 - 100% represent growth inhibition, and numbers from -100% - 0 represent cell death. For example, a value of 40 represents 60% growth inhibition. A value of 0 means no net growth occurred over the course of the experiment. A value of -40 indicates 40% of cells at the beginning of the experiment died by the end of the experiment. A value of -100 means all cells are dead at the end of the experiment.
NCI-60 Human Tumor Cell Lines Screen was performed using the standard one-dose NCI protocol, which is described in more detail at https://dtp.cancer.gov/discovery_development/nci-60/default.htm.
Compounds with GIPRCNT values below 10 were considered active. Activity score was based on GIPRCNT using the following formula: […]
Score is 0 for GIPRCNT values of 100 or above, 50 for GIPRCNT values of 0, and 100 for GIPRCNT values of -100.

Going from `O=C(c1ccc(O)c(Br)c1)c1ccc(O)c(Br)c1` to `Oc1ccc(Br)cc1Sc1cc(Br)ccc1O`, the growth falls from 110% to 105%.

Compared with `O=C(O)c1ccc2c(c1)C(=O)c1ccccc1C2=O`, `CC(=O)c1ccc2c(c1)CCc1ccccc1-2` is lower in growth: 101% for the first, 88.9% for the second.

Going from `Oc1ccc(Nc2ccc3ccccc3c2)cc1` to `C(=N\Nc1ccc2ccccc2n1)/c1ccccn1`, the growth falls from 71.5% to 47.4%.

Compared with `CCOc1ccc2c(c1)/C(=C\C=C\C1CC(C)C3CC(OCC)CCC3N1CC)CC(C)N2CC` (stereo not given), `COC(=O)[C@]1(C)CCC[C@]2(C)c3ccc(C(C)C)cc3C(=O)[C@@H](Br)[C@@H]12` is higher in growth: 33.6% for the first, 113% for the second.

Going from `CCC(C)C(N)C(=O)NC(CC(N)=O)C(=O)NC(CC(C)C)C(=O)NC(CCCCN)C(=O)NC(C)C(=O)NC(CC(C)C)C(=O)NC(C)C(=O)NC(C)C(=O)NC(CC(C)C)C(=O)NC(C)C(=O)NC(CCCCN)C(=O)NC(CCCCN)C(=O)NC(C(=O)NC(CC(C)C)C(N)=O)C(C)CC` (stereo not given) to `Nc1nc2ncc(CNc3ccc(C(=O)NC(CCC(=O)NC(CCC(=O)NC(CCC(=O)NC(CCC(=O)NC(CCC(=O)O)C(=O)O)C(=O)O)C(=O)O)C(=O)O)C(=O)O)cc3)nc2c(=O)[nH]1` (stereo not given), the growth falls from 166% to 110%.

First: COc1cc2c(c(OC)c1OC)-c1ccc(NCc3ccccc3)c(=O)cc1[C@@H](NC(C)=O)CC2
Second: CC(=O)C1Cc2ccccc2C1=O (stereo not given)
The growth of the first is lower: 41.8% for the first, 101% for the second.

Compared with `CCCCCCCCCCCC[S+](C)CC(=O)[O-]` (stereo not given), `CCCCCCCCCCCCSC(=N)N` is lower in growth: 56.5% for the first, 37.4% for the second.

First: Cc1c(O)ccc(SC#N)c1C
Second: CC(C)c1ccc(Nc2n[nH]c(=S)s2)cc1
The growth of the first is lower: 97.3% for the first, 119% for the second.

Going from `CC1(O)CCCCCC1` to `CC(C)=C1C=C2CC[C@@H]3[C@](C)(CCC[C@@]3(C)C(=O)O)[C@H]2CC1`, the growth falls from 105% to 96.8%.

Compared with `S=C=Nc1ccc(N2CCOCC2)cc1`, `CCN1CCCC(Nc2cc(C)nc(/N=C(/N)Nc3ccc(Cl)c(Cl)c3)n2)C1` (stereo not given) is lower in growth: 97.6% for the first, 13% for the second.

Going from `CC1(C)OCC(COC(c2ccccc2)(c2ccccc2)c2ccccc2)O1` (stereo not given) to `O=[N+]([O-])/C(=C/c1ccccc1)c1ccccc1`, the growth rises from 98.1% to 103%.

First: CN(C)CC(C)(CN(C)C)C(=O)/C=C/c1c(Cl)cccc1Cl
Second: CN(C)c1ccc(/C=C/c2cc[n+](C)c(/C=C/c3ccc(N(C)C)cc3)c2)cc1
The growth of the first is higher: 53.1% for the first, 21.9% for the second.

Compared with `COC1=CC(=O)c2c(O)c3c(c(O)c2C1=O)CC(C)(O)OC3` (stereo not given), `Oc1c(Cl)cc(Cl)cc1C=NCC1CCC(CN=Cc2cc(Cl)cc(Cl)c2O)CC1` (stereo not given) is higher in growth: 35.4% for the first, 114% for the second.

Compared with `CN(C)c1ccc(/C=C/c2nccc3ccccc23)cc1`, `O=C/C=C/c1ccc([N+](=O)[O-])cc1` is higher in growth: 89.4% for the first, 107% for the second.

Going from `CC(=O)N1CC(=O)NC1=S` to `O=C1C=CC(=O)N1c1cc(Cl)c(Cl)cc1Cl`, the growth rises from 97.1% to 117%.

Compared with `CCCCOS(=O)(=O)c1ccccc1`, `O=[N+]([O-])c1cc(-c2ccccc2)c(O)c([N+](=O)[O-])c1` is lower in growth: 95.8% for the first, 94.6% for the second.

Going from `CCCCCCCCCCCC(=O)OC(C)C(=O)NCCCC` (stereo not given) to `OC(Cc1cc(CC(O)(C(F)(F)F)C(F)(F)F)nc(CC(O)(C(F)(F)F)C(F)(F)F)c1)(C(F)(F)F)C(F)(F)F`, the growth falls from 107% to 16.1%.

First: Cc1nc([N+](=O)[O-])c(Sc2nncc(-c3ccccc3)n2)n1C
Second: NNc1cccc([N+](=O)[O-])c1
The growth of the first is lower: 79.7% for the first, 94.8% for the second.

In the case of `O=C1C(=O)c2cc([N+](=O)[O-])ccc2-c2ccccc21`, the growth is reported as -79.2% (active).
`Cc1ccc(/C=C2\CNC/C(=C\c3ccc(C)cc3)C2=O)cc1` was tested, and the growth was -28.4% (active).
`CN(C)c1ccc(/C=C/c2sc3ccc4ccccc4c3[n+]2C)cc1` was tested, and the growth was -27.3% (active).
In the case of `Cc1ccc(NC2=CC(=O)C(=O)c3ccccc32)cc1`, the growth is reported as -25.4% (active).
